Laboratory results taken from publication PMC5540273 (PLoS ONE, 2017).

Tests used:
Conditions in all cases: concentration: 1 μM, replicates: in singlicate; n = 1
BMX = tested on: BMX
BRAF = tested on: BRAF
BRK = tested on: T1, BRK
T1 construct: gene PTK6

BRSK1 = tested on: BRSK1
BRSK2 = tested on: BRSK2
BTK = tested on: BTK
BUB1 = tested on: BUB1
CAMK1B = tested on: CAMK1B
CAMK1D = tested on: CAMK1D
CAMK1G = tested on: CAMK1G
CAMK1 = tested on: CAMK1
CAMK2A = tested on: CAMK2A
CAMK2B = tested on: CAMK2B
CAMK2D = tested on: CAMK2D
CAMK2G = tested on: CAMK2G
CAMK4 = tested on: CAMK4
CAMKK1 = tested on: CAMKK1
CAMKK2 = tested on: CAMKK2
CASK = tested on: CASK
CDC2L1 = tested on: T2, CDC2L1
T2 construct: gene CDK11B
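Note: KINOMEscan kinase panel screen.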

SMILES	%Inh (BMX) [%]	%Inh (BRAF) [%]	%Inh (BRK) [%]	%Inh (BRSK1) [%]	%Inh (BRSK2) [%]	%Inh (BTK) [%]	%Inh (BUB1) [%]	%Inh (CAMK1B) [%]	%Inh (CAMK1D) [%]	%Inh (CAMK1G) [%]	%Inh (CAMK1) [%]	%Inh (CAMK2A) [%]	%Inh (CAMK2B) [%]	%Inh (CAMK2D) [%]	%Inh (CAMK2G) [%]	%Inh (CAMK4) [%]	%Inh (CAMKK1) [%]	%Inh (CAMKK2) [%]	%Inh (CASK) [%]	%Inh (CDC2L1) [%]
COc1cc(Nc2nccc(N3CCC(NC(=O)c4cc5ccccc5s4)C3)n2)cc(OC)c1OC (stereo not shown) [GSK1379760]	1	4	11	0	4	67	26	49	14	18	17	0	1	0	29	0	12	0	12	0
CN(c1ccc(NC(=O)Nc2cc(C(F)(F)F)ccc2F)cc1)c1ccnc(Nc2ccc(S(N)(=O)=O)cc2)n1 [GW809893]	71	66	76	15	8	25	0	0	38	0	48	0	4	1	9	0	16	15	35	88
CCc1ccc(-c2ccc3c(c2)-c2c(cnn2C)S(=O)(=O)N3C)cc1	0	0	1	19	0	3	15	0	0	5	2	0	4	0	13	0	13	12	3	0
O=C(Nc1cccc(-c2nn3ccccc3c2-c2ccnc(Nc3cccc(C(F)(F)F)c3)n2)c1)c1c(F)cccc1F [GSK292658]	52	43	41	0	0	50	45	33	0	0	4	0	0	5	0	0	16	3	0	0
FC(F)(F)c1ccc(/C=C/c2cncnc2Nc2ccc3[nH]c(Cc4ccccc4)nc3c2)cc1 [GW709199]	0	0	11	3	8	19	0	0	5	0	0	34	36	3	8	0	19	0	10	0
O=C(Nc1n[nH]c2cc(-c3ccoc3)ccc12)C1CC1 [SB-738481]	16	0	0	11	0	0	0	0	0	0	0	8	0	14	25	0	2	18	0	0
CCCCc1nn2ncccc2c1-c1ccnc(Nc2ccc(N3CCN(C)CC3)cc2)n1 [GW684941]	53	86	69	3	0	57	93.3	25	0	0	28	0	0	0	0	0	0	0	16	0
COc1ccc(-c2coc3ccc(-c4nnc(SCc5ccc(OC)c(C(F)(F)F)c5)o4)cc23)cc1	29	0	0	0	13	0	0	8	14	3	0	0	1	7	0	12	1	2	1	0
O=c1[nH]cc(-c2ccc(N3CCOCC3)cc2)c2sc(-c3cn[nH]c3)cc12 [GSK2276055]	11	35	0	0	0	0	0	5	29	12	31	2	2	18	25	0	29	22	15	4
Cc1ccc(C(=O)Nc2ccc(Nc3ccnc4cc(-c5nccs5)ccc34)cc2O)cc1.Cl [GW494702]	18	1	38	0	0	100	35	8	0	15	13	0	0	0	14	0	3	6	4	0
Cl.Cl.NCC(C(=O)Nc1cc(Br)c(-c2ccnc3[nH]ccc23)s1)c1ccccc1 (stereo not shown) [GSK1269851]	12	1	7	6	0	0	59	24	0	0	0	100	100	8	12	0	8	0	25	1
c1ccc(-c2n[nH]cc2Nc2ccnc3ccccc23)nc1 [GW694077]	6	0	0	0	0	0	88	49	30	9	20	21	17	19	23	0	13	28	33	0
Clc1ccc(-c2nn3ncccc3c2-c2ccnc(Nc3ccc4c(c3)OCCO4)n2)cc1 [GW829116]	0	52	0	0	0	0	93.1	0	0	0	0	0	0	0	0	3	0	0	15	0
CC(C)c1nc(-c2cccc(NS(=O)(=O)c3c(F)cccc3F)c2F)c(-c2ccnc(Nc3ccc(N4CCOCC4)nc3)n2)s1 [GSK2008607]	99.2	99.9	88	49	75	95.3	98	67	94.3	42	81	0	0	3	29	65	55	15	0	12
Cn1cc(-c2ccc3c(c2)CCN3C(=O)Cc2cccc(Cl)c2)c2c(N)ncnc21 [GSK2606590]	4	11	56	7	0	0	0	0	32	25	26	0	0	18	25	0	19	12	7	0
COc1cccc(C2=C(Nc3ccc(Cl)c(C(=O)O)c3)C(=O)NC2=O)c1 [SB-390769]	0	13	38	0	0	25	44	28	0	0	0	0	0	3	1	0	0	0	100	0
COc1cc(Nc2nccc(-c3c(-c4cccc(NC(=O)c5c(F)cccc5F)c4)nn4ccccc34)n2)cc(OC)c1OC [GSK323521]	7	9	57	8	13	1	3	0	21	31	31	3	0	35	40	30	40	38	5	0
Cl.NC(=O)c1cccc(Nc2nccc(Nc3ccc(Oc4c(Cl)cccc4Cl)c(Cl)c3)n2)c1 [GW659009]	0	6	76	0	0	36	17	0	2	0	14	0	0	0	0	0	0	0	50	0
Nc1ncc(-c2ccc3nccc(-c4ccncc4)c3c2)cc1S(=O)(=O)N1CCOCC1 [GSK1627798]	16	15	8	0	0	0	12	0	36	16	27	0	0	0	49	0	57	78	48	0
COc1cc(Nc2ncc3c(C)nc(-c4cc5ccccc5[nH]4)n3n2)cc(OC)c1OC [GW869516]	25	0	36	0	14	0	0	0	8	0	19	1	8	6	1	0	13	9	0	5
